Source: PubChem (The Scripps Research Institute Molecular Screening Center)
FBW7 act: human FBW7 E3 ligase activation, primary screen; 0.13% of 650,000 active; Q969H0; normalized activity (activation), % at 26.1 µM; AID 1259310; AlphaScreen FBW7–phospho-cyclin E peptide binding, activator screen; in the data active = normalized activity above about 1.9%;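 also: purified mutant Fbw7 with reduced substrate affinity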
TEAD-YAP block: TEAD-YAP interaction inhibition | 1.4% of 640,000 active | AID 1259422 | HEK-TIYL cells, TEAD-Gal4/YAP UAS-luciferase luminescence | inhibition, % at 9.12 µM; in the data active = inhibition above about 32%;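 also: 0% = median of test compound wells and 100% = reference inhibitor wells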
GPR151 ag: activates the human receptor GPR151 | activation, % at 11.2 µM | AID 1508602 | 1% of 650,000 active | Q8TDV0 | PathHunter beta-arrestin GPR151 cells, luminescence; in the data active = activation above about 4.9%;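 also: 0% = median of compound wells and 100% = cells with positive control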
Target sequence (Q8TDV0 whole entry, looked up): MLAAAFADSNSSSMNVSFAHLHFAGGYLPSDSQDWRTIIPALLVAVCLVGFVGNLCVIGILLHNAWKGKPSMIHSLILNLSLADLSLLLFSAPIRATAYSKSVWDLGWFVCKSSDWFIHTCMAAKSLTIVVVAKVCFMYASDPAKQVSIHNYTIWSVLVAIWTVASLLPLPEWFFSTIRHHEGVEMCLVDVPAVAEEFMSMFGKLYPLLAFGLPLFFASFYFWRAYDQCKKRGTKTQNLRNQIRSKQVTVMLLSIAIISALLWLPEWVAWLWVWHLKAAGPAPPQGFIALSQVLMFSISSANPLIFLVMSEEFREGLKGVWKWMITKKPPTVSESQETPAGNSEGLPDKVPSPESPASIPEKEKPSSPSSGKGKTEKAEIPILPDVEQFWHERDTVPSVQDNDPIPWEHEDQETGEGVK
MITF primary: human MITF inhibition, primary screen; O75030; inhibition, % at 2.6 µM; AlphaScreen MITF homodimerization, bead proximity signal; 0.91% of 650,000 active; in the data active = inhibition above about 50%;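 also: 0% = vehicle wells with protein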
MITF inh conf: confirmation of human MITF inhibitors; shares compounds with MITF primary; AlphaScreen MITF homodimerization, biotin/His-MITF beads; inhibition, % at 2.6 µM; 16% of 4,700 active;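 active = inhibition above a cutoff derived from the DMSO control wells, cut at about 28% in these data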;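 also: 0% = MITF dimer wells with DMSO only; inhibitors lower the bead chemiluminescence by keeping MITF from dimerizing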
AS interf DR: counter-screen: compounds optically interfering with AlphaScreen | AlphaScreen optical interference counterscreen, cell-free | shares compounds with MITF primary | 6% of 480 active | IC50, µM; call rule not given here
AlphaScreen intf2: AlphaScreen optical interference, counter-screen | LysRS AlphaScreen counterscreen, signal interference, triplicate | shares compounds with MITF primary | 7.6% of 4,700 active | inhibition, % at 2.6 µM | AID 1259376;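 active = inhibition above a cutoff derived from the DMSO control wells, cut at about 30% in these data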
Starred values were filed as active, the others as inactive; nt = no result given. The list is not random: actives were taken first. Their share in the collection is about 3.5%.

SMILES | FBW7 act | TEAD-YAP block | GPR151 ag | MITF primary | MITF inh conf | AlphaScreen intf2 | others
CC(=O)c1ccc(N2CCN(C(=O)NC3CC(=O)N(c4ccc(C)c(C)c4)C3)CC2)cc1 (centres undefined) | 1 | 1 | 1 | -12 | nt | nt
COc1ccc(C(=O)NC2CCCCC2)cc1S(=O)(=O)N1CCC(C)CC1 | 0 | 0 | 0 | 67* | 10 | 13
Cc1ccc(OCCOCCN2CCOCC2)c(C)c1 | 0 | -15 | 2 | -1 | nt | nt
CCOC(=O)c1c(NC(=O)COC(=O)c2ccc([N+](=O)[O-])o2)sc2c1CCC(C)C2 (centres undefined) | 0 | -1 | -1 | -6 | nt | nt
Cc1cccc(CCNC(=O)CN(C)S(=O)(=O)c2cnc[nH]2)c1 | 0 | -1 | 0 | 76* | 10 | 20
COc1ccc(-c2nc3ccc(C(=O)NCc4ccc(Cl)cc4)cc3nc2-c2ccc(OC)cc2)cc1 | 0 | 1 | 0 | 9 | nt | nt
O=C(Nc1cc(S(=O)(=O)O)cc2cc(S(=O)(=O)O)cc(O)c12)c1ccccc1 | 0 | -3 | -1 | 81* | 60* | 10 | AS interf DR=>6.5
COc1ccccc1N1CCN(C(=O)CN2CCN(C)CC2)CC1 | 0 | 14 | 5 | 54* | 2 | -1
Cn1c(C(F)(F)F)nn(CN2CCN(Cc3ccccc3)CC2)c1=S | 0 | 4 | -1 | 0 | nt | nt
COC(=O)Cn1cc(/C=C2/NC(=O)N(c3cccc(Cl)c3)C2=O)c2ccccc21 | 0 | 2 | 2 | -3 | nt | nt
c1ccc(N2CCN(C3CCN(Cc4ccccn4)CC3)CC2)cc1 | 0 | -3 | 1 | 54* | 4 | 7
CCOC(=O)c1ccc(-n2c(=S)sc3c2nc(SCC(=O)NCc2ccccc2)n2c4ccccc4nc32)cc1 | 0 | 7 | 0 | 60* | -4 | -8
CCOC(=O)C1CCN(C(=O)C2CCN(Cc3ccc(CC)cc3)CC2)CC1 | 0 | 13 | -2 | 61* | 7 | 16
CC1(C)CC(=O)C2=C(C1)N(c1ccc(Cl)cc1)C(N)=C(C#N)C2c1ccc(C(C)(C)C)s1 (centres undefined) | 0 | 8 | -2 | 12 | nt | nt
O=C(CN1CC(=O)Oc2ccccc21)Oc1ccc(F)cc1 | 0 | 0 | 0 | 69* | 3 | 3
CCOC(=O)c1cc(=O)c(-c2ccccc2)n[nH]1 | 0 | -12 | 0 | -3 | nt | nt
CC1(C)OC(=O)C2=C(OC2c2cc([N+](=O)[O-])ccc2N2CCOCC2)O1 (centres undefined) | 0 | -7 | -2 | 0 | nt | nt
CCN(CC)c1nc(Nc2cc(OC)c(OC)c(OC)c2)nc(Nc2cc(OC)c(OC)c(OC)c2)n1 | 0 | 11 | 2 | 5 | nt | nt
COc1cc(OC)cc(C2=N/C(=C/c3ccc(Cl)c(Cl)c3)C(=O)O2)c1 | 0 | 2 | -1 | 14 | nt | nt
COc1cccc(NS(=O)(=O)c2ccc3c(c2)C(C)(C)C(=O)N3C)c1 | 0 | 2 | 1 | 4 | nt | nt
O=C(Nc1cccc(Cl)c1Cl)c1cc2nc(-c3ccc([N+](=O)[O-])cc3)cc(C(F)(F)F)n2n1 | 0 | -4 | 3 | -1 | nt | nt
CCNc1nc(NCCOc2ccccc2)c2ncn(C3CCCCC3)c2n1 | 0 | -14 | 3 | 54* | 3 | 7
CCOC(=O)c1c(NC(=O)CSc2nnc(C)s2)sc2c1CCC2 | 0 | 4 | -1 | 54* | -7 | 20
CSc1ccc(CN2CCN(Cc3ccco3)CC2)cc1 | 0 | 1 | 0 | 85* | -1 | -1
O=C1CS/C(=N/N=C/c2ccccc2)N1 | 0 | -1 | -1 | 0 | nt | nt
SMILES | FBW7 act | TEAD-YAP block | GPR151 ag | MITF primary | MITF inh conf | AlphaScreen intf2 | others
Cc1cc(C2C(C#N)=C(N)N(c3ccccc3Cl)C3=C2C(=O)CC(c2ccccc2)C3)c(C)s1 (centres undefined) | 0 | 3 | 0 | 57* | -7 | 0
COc1cc(/C=N\NC(=O)CN2CCN(C)CC2)cc2c1OCO2 | 0 | -6 | 0 | 51* | 26 | 0
CCOc1ccc(NC(=O)CC2SC(=O)NC2=O)cc1 (centres undefined) | 0 | 6 | 0 | -4 | nt | nt
Cc1ccc2c(c1)N(CC(=O)OC(CC(C)C)C(=O)NC1CCCC1)C(=O)CO2 (centres undefined) | 0 | 3 | 0 | 54* | 2 | 14
O=C(CNC1CCCCC1)Nc1ccccc1N1CCCCC1 | 0 | 0 | -1 | 54* | 12 | 14
O=C(CN1CCN(Cc2ccccc2)CC1)Nc1ccc(C(=O)N2CCCCC2)cc1 | 0 | 3 | 1 | 65* | 12 | -2
O=C(c1ccc2c(=O)n(-c3ccccc3)c(=S)[nH]c2c1)N1CCCC1 | 0 | 22 | 1 | -11 | nt | nt
CCN(CC)S(=O)(=O)c1ccc(C(=O)/C=C/c2c(F)cccc2F)cc1 | 0 | -22 | 0 | 2 | nt | nt
Cc1cc(Cl)cc(Br)c1OCCNCCN(C)C | 0 | 6 | 0 | 53* | 1 | 18
c1ccc(CN2CCN(CCOCCOc3ccccc3)CC2)cc1 | 0 | 3 | 3 | 83* | 9 | 9
CCC(C)NCCOc1ccc(Br)cc1 (centres undefined) | 0 | 4 | -1 | 76* | -14 | 1
CC1CCC(NC(=O)CCCCn2c(=O)[nH]c3ccccc3c2=O)CC1 (centres undefined) | 0 | -8 | 1 | 0 | nt | nt
Oc1cccc(Nc2nc(NCc3ccco3)c3ccccc3n2)c1 | 0 | 11 | 1 | 15 | nt | nt
CS(=O)(=O)N1CCN(c2ccc([N+](=O)[O-])c(N3CCN(Cc4ccccc4)CC3)c2)CC1 | 0 | 10 | 0 | 83* | -5 | -3
CCN(CC)CCN1CC(c2ccccc2)CC1=O (centres undefined) | 0 | 5 | 0 | 58* | 17 | 11
CC(=O)c1sc(NC(=O)c2ccccc2I)nc1C | 0 | -3 | -3 | -13 | nt | nt
Nc1c(C(=O)Nc2ccc(Cl)cc2)nnc2cc(-c3ccc(Cl)cc3)nn12 | 0 | 5 | 0 | 82* | 7 | 5
CCC(=O)Nc1c2c(nc3c1CCC3)CCCC2 | 0 | -3 | -1 | 8 | nt | nt
CCN(CC)C(=O)CSc1nnc(NC(=O)c2ccccc2Br)s1 | 0 | -2 | -1 | 10 | nt | nt
O=C(NCC1CCCN(Cc2ccc(OCc3ccccc3)cc2)C1)c1cccnc1 (centres undefined) | 0 | 9 | -1 | 51* | 0 | 14
O=C(COc1ccc(Cl)cc1)N/N=C/C=C/c1ccco1 | 0 | 2 | 1 | -3 | nt | nt
O=C(Nc1cccc2c1C(=O)NC2=O)c1ccc(S(=O)(=O)N2CCOCC2)cc1 | 0 | 2 | 0 | -6 | nt | nt
COc1cccc(C(=O)Nc2nnc(SCC(=O)Nc3ccc(F)cc3)s2)c1 | 0 | -7 | -2 | 5 | nt | nt
O=S(=O)(c1cccc2ccccc12)N1CCN(c2ncccn2)CC1 | 0 | 7 | -1 | 13 | nt | nt
Nc1ccc2nc(/C=C/c3nc4ccc(N)cc4[nH]3)[nH]c2c1 | 0 | 16 | 2 | 20 | nt | nt
O=C(/C=C/c1ccc(Br)o1)Nc1ccccc1Cl | 0 | -45 | 2 | -14 | nt | nt
